Laboratory results taken from PubChem BioAssay AID2599 (Sanford-Burnham Center for Chemical Genomics, 2010).
In all, about 330,000 compounds went through this assay and about 5,800 (1.8%) were called active. Only a selection was taken, and actives are over-represented in it overall. Values without a mark were called inactive.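 Rule for the calls: active = inhibition above about 50% at the single tested dose (limit read from the data); inactive = the rest.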

Molecular target: Sentrin-specific protease 6 (Homo sapiens) (UniProt Q9GZR1)
Assay: SENP6 protease inhibitors, primary screen, biochemical, luminescence, uHTS (AID 2599);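 note: plate controls were DMSO wells with enzyme for no effect and DMSO wells lacking enzyme for full effect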
Conditions: Recombinant SENP6 catalytic domain, aminoluciferin luminescence; at 10 µM; active compounds read high

Sentrin-specific protease 6 (Homo sapiens), sequence (Q9GZR1 628-1112 limits assumed): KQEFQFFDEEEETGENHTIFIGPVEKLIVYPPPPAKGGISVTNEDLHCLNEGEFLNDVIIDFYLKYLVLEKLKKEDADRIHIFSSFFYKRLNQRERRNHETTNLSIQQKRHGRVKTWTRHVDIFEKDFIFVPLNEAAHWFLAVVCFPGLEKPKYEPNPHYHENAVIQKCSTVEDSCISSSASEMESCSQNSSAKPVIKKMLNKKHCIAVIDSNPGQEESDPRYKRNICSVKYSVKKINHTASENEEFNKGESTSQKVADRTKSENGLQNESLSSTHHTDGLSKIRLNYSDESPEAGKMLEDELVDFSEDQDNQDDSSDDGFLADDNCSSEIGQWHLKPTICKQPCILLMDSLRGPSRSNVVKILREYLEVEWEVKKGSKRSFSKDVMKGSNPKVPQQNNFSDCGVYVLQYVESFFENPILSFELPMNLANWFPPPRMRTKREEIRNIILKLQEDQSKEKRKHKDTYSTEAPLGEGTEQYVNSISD

In order of falling inhibition:
1. Cc1ccc(-c2nc(-c3ccncc3)no2)c(C)c1  49.8%
2. O=C1NNC(c2ccccc2)=N/C1=C\c1ccc(Cl)cc1  29.3%
3. COc1ccc(CCc2nc(-c3cccs3)no2)cc1  19.7%
4. O=C(O)c1ccc(N=NN2CCOCC2)cc1  17.8%
5. CCN(CC)S(=O)(=O)c1ccc(-c2cn3ccc(C)cc3n2)cc1  11.7%
6. Nc1nc(NCC(=O)O)nc(N2CCCCCC2)c1[N+](=O)[O-]  11.1%
7. O=C(O)c1c(NC(=O)N2CCCC2)sc2c1CCCC2  9.21%
8. CC(C)NC(=S)Nc1cccc2cnccc12  5.39%
9. Nc1ccc(S(=O)(=O)Nc2nccc(/C=C/c3ccc(Br)s3)n2)cc1  4.55%
10. Cc1noc(C)c1COC(=O)COc1ccc(-c2ccccc2)cc1  4.53%
11. COc1ccc2nc(NC(=O)[C@@H]3CCCN3C(=O)c3cccs3)sc2c1  4.51%
12. Fc1c(F)c(C(F)(F)F)c(F)c(F)c1N1CCN(c2ccc3nnc(C(F)(F)F)n3n2)CC1  3.56%
13. NC1=NN(c2cccc(C(=O)O)c2)C(=O)C1  3.51%
14. Clc1ccc(-n2nnnc2-c2cnc(-c3ccccn3)nc2-c2cccs2)cc1  1.6%
15. COc1ccc2nc(NC(=O)NC3CCCCC3)sc2c1  0.352%
16. Cc1[nH]c(C)c(S(=O)(=O)N2CCC(C)CC2)c1C(=O)N1CCCC1  0.187%
17. Cc1coc(C)c1C(=O)CC1(O)C(=O)N(C)c2ccc(Cl)cc21 (stereo not drawn)  0.041%
18. Cc1cccc(Nc2nc3c(S(=O)(=O)c4ccccc4)nnn3c3ccccc23)c1C  -2.12%
19. CC(C(=O)NC1CCCCC1)N1C(=O)c2cccc3cccc1c23 (stereo not drawn)  -3.48%
20. CC(OC(=O)CN1C(=O)COc2ccccc21)C(=O)NCc1ccc(F)cc1 (stereo not drawn)  -3.56%
21. CC(OC(=O)c1ccc(S(=O)(=O)N2CCOCC2)cc1)c1ccccc1 (stereo not drawn)  -4.11%
22. C/C(N)=C(\C#N)C(=O)NCCc1ccccn1  -4.65%
23. COC(=O)c1c(NC(=O)c2ccccc2F)sc2c1C(C(=O)OC)CC2 (stereo not drawn)  -5.07%
24. O=C(NC1CC1)C1CCCN(C(=O)NC2CCCCC2)C1 (stereo not drawn)  -5.19%
25. CCN1CCN(c2nc(Nc3cccc(F)c3)nc(N)c2[N+](=O)[O-])CC1  -5.24%
26. O=C1c2ccccc2C(=O)N1CCC#Cc1ccc2cc(C3(O)CCCCC3)oc(=O)c2c1  -5.78%
27. N#CCc1c(C#N)c(N)nc(N2CCCC2)c1C#N  -5.83%
28. CS(=O)(=O)Nc1ccccc1N=C(c1ccccc1)c1ccccc1  -6.12%
29. O=C(CCC(=O)OCC(F)(F)C(F)F)NCc1ccccc1  -6.23%
30. Cc1cc(N2CCOCC2)nc(-c2ccc(Br)cc2)n1  -6.76%
31. O=C1C2C3C=CC(C3)C2C(=O)N1c1ccc(-c2nc3ccccc3c(=O)o2)cc1 (stereo not drawn)  -7.9%
32. O=C(COC(=O)c1ccccn1)Nc1cccc2ccccc12  -9.05%
33. COc1ccc(-c2cn3ccc(C)cc3n2)cc1  -9.63%
34. COc1cc(OC)cc(-c2nc(=S)n3ccsc3n2)c1  -9.64%
35. COC(=O)c1c(NC(=O)COc2ccc(Cl)cc2Cl)sc2c1CC(C)(C)NC2(C)C  -10.5%
36. CC(C)(C)Oc1ccccc1Nc1nc(NCCO)nc(N2CCCC2)n1  -11%
37. CSc1nnc2ccc(-c3ccc(C)cc3)nn12  -11.1%
38. O=C(O)Cc1ccc(NC(=O)Nc2cccc3ccccc23)cc1  -11.3%
39. COc1ccc(S(=O)(=O)NC(C)C(=O)N2CCCCCC2)cc1 (stereo not drawn)  -11.4%
40. COc1ccc(-c2cn3cccnc3n2)cc1  -11.4%
41. COc1cc(/C=C2\Oc3ccc(C#Cc4ccc(O)cc4)cc3C2=O)cc(OC)c1  -11.5%
42. COc1ccccc1-n1nnnc1S(=O)(=O)Cc1ccc(Cl)cc1  -13.9%
43. COC(=O)c1ccc(S(=O)(=O)N2CCc3ccccc3C2)cc1  -14.9%
44. c1ccc(CCc2nc(-c3ccncc3)no2)cc1  -15.3%
45. COc1cccc(Nc2nc(N)c([N+](=O)[O-])c(NCc3ccco3)n2)c1  -15.6%
46. COc1ccccc1NC(=O)C(C)OC(=O)c1ccc(-n2cnnn2)cc1 (stereo not drawn)  -16.5%
47. Fc1ccc(COc2cccc(-c3n[nH]c(=S)o3)c2)cc1  -20.2%
48. Cn1cc(CN2CCCC(CO)C2)c(-c2ccc(Oc3ccccc3)cc2)n1 (stereo not drawn)  -24.4%
49. O=C(COC(=O)c1ccncc1)c1ccccc1  -26.7%
50. Cc1ccc(C(=O)Nc2nc(N)n(-c3ccccc3)n2)cc1  -27.7%
51. Fc1cccc(Cl)c1COc1ccc(-c2nnco2)cc1  -29.1%
52. Cc1sc2ncn(CC(=O)NCCCC(=O)NCc3ccc(F)cc3)c(=O)c2c1C  -35.1%

In the case of `COc1ccc2nc(Nc3nc4cc5c(cc4s3)OCCO5)sc2c1`, the inhibition is reported as 70.8% (active).
`O=C(O)c1cccc(N=NN2CCCCCC2)c1` was tested, and the inhibition was 90.2% (active).
With `Oc1cccc2ccc(/C=C/c3ccc(Br)s3)nc12` the inhibition was 64.4% (active).
In the case of `N#Cc1c(N2CCCCC2)nc(N)c2c(N)nc(SCC(=O)O)cc12`, the inhibition is reported as 74.6% (active).
In the case of `O=C(ON=C1CCN(S(=O)(=O)c2ccccc2)CC1)c1ccc(Cl)cc1`, the inhibition is reported as 55.9% (active).
`COc1ccc(-c2cn3ccsc3n2)cc1` was tested, and the inhibition was 64% (active).
In the case of `O=C(Nc1cccc2ccccc12)c1onc2c1CCCC2`, the inhibition is reported as 84% (active).
`COc1cc(C#Cc2ccc3cc(CCCO)oc(=O)c3c2)cc(OC)c1` was tested, and the inhibition was 74% (active).
In the case of `Cc1ccc(-c2cn3cc(C)ccc3n2)cc1`, the inhibition is reported as 65.4% (active).
`Cc1ccc2nc(-c3ccc(Br)cc3)cn2c1` was tested, and the inhibition was 89.9% (active).
With `CNc1nc(Nc2ccc(C)c(Cl)c2)nc(N)c1[N+](=O)[O-]` the inhibition was 99.7% (active).
With `O=C(Nc1sc2c(c1C(=O)O)CCC2)c1ccccc1F` the inhibition was 94% (active).
With `Fc1ccc(COc2ccc(-c3nnco3)cc2)cc1` the inhibition was 61.6% (active).
`c1csc(-c2nc(-c3ccncc3)no2)c1` was tested, and the inhibition was 60.3% (active).
In the case of `O=C(Oc1ccc(-c2nc(-c3ccccn3)no2)cc1)c1ccccc1`, the inhibition is reported as 97.9% (active).
For `c1ccc(-c2noc(-c3cccs3)n2)nc1`, the inhibition was 92% (active).
